Among the data in PubChem BioAssay AID493034 (The Scripps Research Institute Molecular Screening Center, 2011) are inhibition values, retold here.

Screen size: about 2,400 compounds; about 2,200 (92%) were called active. So high a share suggests a set chosen from earlier hits. The list shows a part of the results. Values without a mark were called inactive.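 The calls were made as follows: active = mean inhibition over triplicate runs exceeds the cutoff derived for the earlier primary screen (cut at about 25% in these data); inactive = the rest.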

By inhibition is commonly meant the drop in the measured response relative to a control, in per cent.

For this experiment, the target named is Platelet-activating factor acetylhydrolase IB subunit alpha2 (Homo sapiens) (UniProt P68402). Description: inhibition of human PAFAH1B2 catalytic subunit – biochemical, fluorescence polarization, FP-rhodamine probe, triplicate, confirmation (AID 493034).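 Also: 0% = enzyme with DMSO and 100% = wells lacking PAFAH1B2 protein; inhibitors lower polarization by leaving the probe unbound.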 As to conditions: recombinant PAFAH1B2, FP-rhodamine probe fluorescence polarization; at 3.39 µM; stronger effect = higher value. On the technique in general: Fluorescence polarisation rises when a labelled molecule tumbles more slowly, as on binding a larger partner.
Chain of Platelet-activating factor acetylhydrolase IB subunit alpha2 (Homo sapiens) (P68402 whole entry, looked up): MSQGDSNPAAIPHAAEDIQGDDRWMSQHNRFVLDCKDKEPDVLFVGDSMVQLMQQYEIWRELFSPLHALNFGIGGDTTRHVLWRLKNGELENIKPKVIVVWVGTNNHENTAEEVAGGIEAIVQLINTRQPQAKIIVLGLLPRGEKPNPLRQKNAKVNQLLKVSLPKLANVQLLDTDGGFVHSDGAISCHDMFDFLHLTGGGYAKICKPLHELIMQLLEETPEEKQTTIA
For `CC(C)(C)Cc1nnc(NS(=O)(=O)c2ccc(F)cc2)s1`, the inhibition is 20.3%.

Take `CCCCn1c(N)c(N(CC(C)C)C(=O)CN2C(=O)NC3(CCC(C(C)(C)CC)CC3)C2=O)c(=O)[nH]c1=O` (configuration not stated): the inhibition is 16.4%. The figure for `Cc1ccc(S(=O)(=O)N2[C@@H](c3ccc(Cl)cc3)C(C(=O)O)=CC[C@H]2c2ccc(Cl)c(Cl)c2)cc1` is 85.8% (active); for `CC(C)(C)n1cnc2cc(NCc3ccc(Br)cc3)ccc21` it is 35.2% (active). On to `O=C(O)CC/C(=C\c1ccc(N2CCCC2)c([N+](=O)[O-])c1)c1nc2ccccc2s1`, for which the inhibition was 84.2% (active). The figure for `CC1=CC(=NNS(=O)(=O)c2ccc([N+](=O)[O-])cc2)CC(C)(C)C1` is 23.5%; for `CNC(=S)N(Cc1ccc(OC)cc1)C1CC(=O)N(c2ccc(Cl)cc2)C1=O` (configuration not stated) it is 23.9%; for `O=C(CN1CCN(S(=O)(=O)c2ccc(Cl)cc2)CC1)c1ccc(O)c(O)c1` it is 33.2% (active). Take `Cc1ccccc1S(=O)(=O)N1[C@@H](c2ccc(Br)cc2)C(C(=O)O)=CC[C@H]1c1ccc(Cl)cc1`: the inhibition is 83.2% (active). On to `Cc1ccc(C)c(Cn2nnc3c(=O)[nH]c(C(=O)NCC4CCCO4)nc32)c1` (configuration not stated), for which the inhibition was 5.01%. As for `O=C(CCN1C(=O)/C(=C/c2ccccc2)SC1=S)N[C@@H](CO)Cc1ccccc1`, the inhibition is 66.8% (active). For the compound `O=C(COC(=O)CCSc1ccccc1)Nc1cc(F)ccc1F`, the inhibition was 10.5%. On to `O=C(C[C@@H]1C/C=C\C[C@@H](Cc2ccc(F)cc2)C(=O)OC[C@@H]2CCCN2C1=O)NCCO`, for which the inhibition was 26.9% (active). For `CC(C)(C)c1ccc(C2=CC(c3ccccc3F)n3ncnc3N2)cc1` (configuration not stated), the inhibition is 15.1%. The value for `O=C(O)CN1C(=O)C2C3CC(C2C1=O)C1C(c2ccc(Cl)cc2)c2sc(=O)[nH]c2SC31` (configuration not stated) was 37.1% (active); that for `O=c1[nH]c(NCCO)nc2c1C1(CCCC1)Cc1ccccc1-2` was 22.6%; that for `COC(=O)c1sccc1NC(=O)CC1C(=O)NCCN1C(=O)Nc1ccc(OCc2ccccc2)cc1` (configuration not stated) was 52.2% (active). For the compound `CC(C)(C)[C@@H]1COC(=O)[C@H](Cc2ccc(F)cc2)C/C=C\C[C@@H](CC(=O)NCCO)C(=O)N1`, the inhibition is 17.5%. Take `CCC1=NN2C(=N)/C(=C\c3cccn3-c3ccc(Cl)cc3)C(=O)N=C2S1`: the inhibition was 36.4% (active). In the case of `CC1CCN(S(=O)(=O)c2ccc(NC(=O)CN3CCOCC3)cc2)CC1`, the inhibition is 20.2%. Consider `O=C1N(c2ccccc2)C(c2ccccc2)C12CCCCC2` (configuration not stated), for which the inhibition is 24%. Turning to `CCOc1cc(/C=C(/C#N)c2ccc(Cl)cc2)cc(Cl)c1OCC(=O)O`, the inhibition was 42.5% (active). As to `CC(NC(=O)CN1C(=O)NC(Cc2ccccc2)(Cc2ccccc2)C1=O)C12CC3CC(CC(C3)C1)C2` (configuration not stated), the inhibition was 71.1% (active). The value for `COc1ccccc1NC(=O)COC(=O)C12CC3CC(CC(Br)(C3)C1)C2` was 26.2% (active); that for `COc1ccc(/C=C2\SC(=O)N(CCCC(=O)Nc3cc(Cl)ccc3C(=O)O)C2=O)cc1` was 40.3% (active); that for `COc1ccc([N+](=O)[O-])cc1N(CC(=O)NCCSc1ccc(C)cc1)S(C)(=O)=O` was 22.5%. For `CC(C)(C)[C@H]1COC(=O)[C@@H](Cc2ccc(F)cc2)CC/C=C/C[C@@H](CC(=O)N[C@H](CO)Cc2ccccc2)C(=O)N1`, the inhibition is 26.6% (active). On to `COc1ccc(N2CCN(C(=O)CCNC(=O)c3ccc(C(C)(C)C)cc3)CC2)cc1`, for which the inhibition was 62.3% (active).

In the case of `CCOC(=O)Cc1csc(NC(=O)CSc2nc(-c3ccccc3)c(C#N)c(=O)[nH]2)n1`, the inhibition was 63.6% (active). In the case of `O=C(O)c1ccc(N=Nc2c(O)[nH]c3ccc(Br)cc23)cc1`, the inhibition is 25.6% (active). In the case of `COc1oc(C(=O)NC2CCCCC2)c(-c2ccc(Cl)cc2)c1S(=O)(=O)c1ccccc1`, the inhibition was 11.3%. Regarding `CN1CCN(S(=O)(=O)c2ccc(Sc3nnnn3-c3ccccc3)c([N+](=O)[O-])c2)CC1`, the inhibition is 41.1% (active).

`O=C(O)C/C(=C\c1cc2c(cc1Br)OCO2)c1nc2ccccc2s1`: the inhibition is 22.2%. The value for `O=C(O)C1=CC[C@@H](c2ccc(Cl)cc2)N(S(=O)(=O)c2ccc(Cl)cc2)[C@H]1c1ccc(Br)cc1` was 86.3% (active).

Take `O=C(Cc1ccc(Br)cc1)Nc1ncc([N+](=O)[O-])s1`: the inhibition was 28.4% (active). The value for `O=C(Cc1ccc(Br)cc1)c1ccc(O)cc1O` was 70.8% (active). The value for `CC(C)(c1ccc(O)cc1)c1ccc(O)cc1` was 42.2% (active). With `Cc1ccc(S(=O)(=O)Nc2ccc(S(=O)(=O)NCC3CCCO3)cc2)cc1` (configuration not stated), the inhibition is 23.3%. With `COc1ccccc1NC(=O)C(=O)NNS(=O)(=O)c1ccc2ccccc2c1`, the inhibition was 23.4%.

With `O=C1C(c2ccccc2)NC(=S)N1C1CCCCC1` (configuration not stated), the inhibition was 20.2%.

Consider `Cc1ccc(S(=O)(=O)Oc2ccc(/C=C3/C(=N)N4C(=NC3=O)SN=C4S(C)(=O)=O)cc2)cc1`, for which the inhibition is 50% (active).

For the compound `O=C(NNC(=S)NC(=O)C12CC3CC(CC(C3)C1)C2)c1ccncc1`, the inhibition is 38.2% (active).

Take `CC(C)CC(C(=O)O)N1C(=O)C2C3CC(C2C1=O)C1C(c2ccccc2)c2sc(=O)[nH]c2SC31` (configuration not stated): the inhibition is 39.3% (active). The figure for `O=S(=O)(c1ccc(Cl)cc1)N1CCCC(C(F)(F)F)C1` (configuration not stated) is 22.5%. The figure for `Cc1ccc(S(=O)(=O)N2[C@@H](c3cccc(C)c3)C(C(=O)O)=C[C@H]2C(C)(C)C)cc1` is 18.7%. Regarding `O=[N+]([O-])c1cc(-c2cnc3ccccc3n2)ccc1Oc1ccc(Br)cc1`, the inhibition is 51.6% (active).

Turning to `Cc1csc(SCC(=O)NCCc2ccc(Cl)cc2)n1`, the inhibition was 22.8%.

Consider `Cc1ccc(S(=O)(=O)N2CCCCC2)cc1C(=O)OCC(=O)N1c2ccccc2NC(=O)C1(C)C`, for which the inhibition was 23.6%. The value for `O=c1[nH]c2ccc(S(=O)(=O)Nc3ccc(Cl)cc3)cc2o1` was 41.7% (active); that for `O=C(O)c1[nH]c2ccccc2c1C(c1c(F)cccc1Cl)c1c(C(=O)O)[nH]c2ccccc12` was 33.3% (active); that for `O=C(O)C1=C[C@H](c2ccc(C(F)(F)F)cc2)C[C@H](OCc2ccc(CO)cc2)O1` was 26% (active). Turning to `COc1cccc(/C=N/Nc2ccc(S(=O)(=O)Nc3ccccc3C(=O)O)cc2[N+](=O)[O-])c1O`, the inhibition was 20.4%. Turning to `CCCCCCCCCCCC(=O)O`, the inhibition is 21.5%. With `N=c1c[n+](-c2ccc(Cl)cc2)[n-]o1`, the inhibition is 18.1%. As for `Cc1ccc(S(=O)(=O)N2[C@@H](c3ccc(Br)cc3)C(C(=O)O)=CC[C@H]2c2ccc(Cl)c(Cl)c2)cc1`, the inhibition is 85.2% (active).

Regarding `Cc1ccc(-c2csc(N)n2)cc1`, the inhibition is 63.1% (active). As for `C[C@@H]1CN([C@H](C)CO)C(=O)c2cccc(NC(=O)Nc3ccc(F)cc3)c2O[C@H]1CN(C)C(=O)Nc1ccc(C(F)(F)F)cc1`, the inhibition was 39.6% (active).
